VDR inh = vitamin D3 receptor (human) inhibition; P11473; Potency, µM, without a hit: max response, negative = inhibition, actives largely listed as inhibitors; 400,000 compounds, 0.93% hits; VDR-SRC2-3 peptide fluorescence polarization, 2 h; note: % is set by controls: 0 for no effect and ±100 for the full control effect
Target sequence (P11473 whole entry, looked up): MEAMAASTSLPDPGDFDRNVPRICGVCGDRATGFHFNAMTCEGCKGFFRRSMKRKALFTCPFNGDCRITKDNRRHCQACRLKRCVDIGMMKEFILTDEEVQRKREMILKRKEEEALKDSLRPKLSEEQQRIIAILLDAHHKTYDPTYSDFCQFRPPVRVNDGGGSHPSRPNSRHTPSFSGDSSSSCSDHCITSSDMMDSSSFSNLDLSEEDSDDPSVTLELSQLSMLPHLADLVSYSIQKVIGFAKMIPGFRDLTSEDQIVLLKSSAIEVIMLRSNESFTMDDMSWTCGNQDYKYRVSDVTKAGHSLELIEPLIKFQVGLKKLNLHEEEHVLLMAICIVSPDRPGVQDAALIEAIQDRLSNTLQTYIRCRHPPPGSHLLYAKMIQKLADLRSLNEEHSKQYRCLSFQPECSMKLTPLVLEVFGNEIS
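FP read-out; VDR + SRC2-3 coactivator peptide; 23 nl compound by pintool; 2 h RT incubation; reagents held at 4 deg C, protected from light.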
BAZ2B inh = BAZ2B (human) inhibition | AlphaScreen BAZ2B-H3K14Ac peptide displacement | Potency, µM (highest dose often 114 µM), without a hit: at the highest dose activity change, negative = inhibition, usual class: inhibitors | 360,000 compounds, 4.4% hits; note: % is set by controls: 0 for no effect and ±100 for the full control effect; nearly all actives have a fitted effect of over 60% in size
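In this displacement format the biotinylated H3(5-23) peptide acetylated at Lys14 serves as ligand at 50 nM, with BAZ2B at 50 nM in PBS pH 7.4 containing 0.01% Tween-20. Donor and acceptor beads are 10 ug/mL final.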
JMJD2A Tudor inh = JMJD2A Tudor domain (human) inhibition; O75164; AlphaScreen JMJD2A-Tudor / H3K4me3 peptide binding; Potency, µM (doses to about 114 µM), inactives show top-dose activity change, negative = inhibition, actives largely listed as inhibitors; 390,000 compounds, 4.4% hits; note: % is set by controls: 0 for no effect and ±100 for the full control effect; nearly all actives have a fitted effect of over 50% in size
PLK1 PBD inh = inhibitors of human PLK1 polo-box domain binding; 360,000 compounds, 2.8% hits; Plk1 PBD binding of FITC phosphopeptide, fluorescence polarization; P53350; Potency, µM, for inactives: max response, negative = inhibition, hits mostly inhibitors; note: series mostly up to about 57 µM; % is set by controls: 0 for no effect and ±100 for the full control effect; nearly all actives have a fitted effect of over 65% in size
G9a block = inhibitors of human histone lysine methyltransferase G9a | Q96KQ7 | G9a H3K9 monomethylation, AlphaScreen, 2 h | Potency, µM (series often up to 102 µM), without a hit: top-dose activity, negative = inhibition, usual class: inhibitors | 350,000 compounds, 8.8% hits | AID 504332; note: % is set by controls: 0 for no effect and ±100 for the full control effect; nearly all actives have a fitted effect of over 75% in size
Target sequence (Q96KQ7 913-1193 limits assumed): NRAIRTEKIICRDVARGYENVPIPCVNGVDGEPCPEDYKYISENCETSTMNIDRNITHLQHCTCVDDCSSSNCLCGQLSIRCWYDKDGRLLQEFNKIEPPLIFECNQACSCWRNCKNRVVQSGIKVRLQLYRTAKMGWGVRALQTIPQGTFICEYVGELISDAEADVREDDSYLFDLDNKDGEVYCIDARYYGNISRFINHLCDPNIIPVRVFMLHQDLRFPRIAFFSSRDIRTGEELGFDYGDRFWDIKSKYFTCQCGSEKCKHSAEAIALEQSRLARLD
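Enzyme 20 nM + cpd, 15 min RT; add b-H3K9 pep 500 nM / SAM 20 uM; 2 h RT; anti-H3K9me1 Ab 0.5 ug/mL + SA donor / anti-rabbit acceptor beads 20 ug/mL each, 10 min; AlphaScreen read.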
HP1b binding inh = inhibitors of HP1-beta chromodomain binding to methylated histone tails; P83916; AlphaScreen HP1-beta / biotin-H3K9me3 peptide binding; Potency, µM (highest dose often 114 µM), without a hit: at the highest dose activity change, negative = inhibition, hits mostly inhibitors; 390,000 compounds, 0.56% hits; AID 540317; note: nearly all actives have a fitted effect of over 70% in size
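AlphaScreen: HP1-beta (50 nM) preformed 30 min with biotin-H3(1-18)K9me3 peptide (50 nM) in PBS pH 7.4, 0.01% Tween-20. Compound added for 30 min at RT, then streptavidin donor/nickel chelate acceptor beads (10 ug/mL) for 30 min.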
Starred values were filed as active, the others as inactive; ? = inconclusive; / = no result shown; [ ] = another dose, or the depositor's remark. Compounds with a hit are over-represented: about 11% of the library has one in this group of screens. Calls come from the whole dose curve; as a rule, active = well fitted curve in the direction sought with a large enough effect; inconclusive = small, poorly fitted or top-dose-only effect, or another doubt; inactive = no such curve, though single readings can be large; an effect the other way counts as inactive or inconclusive. Potency is the fitted concentration of half-maximal effect.

SMILES	VDR inh	BAZ2B inh	JMJD2A Tudor inh	PLK1 PBD inh	G9a block	HP1b binding inh
CCOC(=O)c1sc(NC(=O)C2c3ccccc3Oc3ccccc32)c(C#N)c1C	79µM*	-1%	-11%	/	2.2µM*	-14%
COc1ccc2c(n1)Sc1nc3ccccc3nc1N2	30%	-1%	?	-16%	15%	11%
Cc1ccc(CN2C(=O)C(O)(CC(=O)c3ccc(C)cc3)c3ccccc32)cc1 (stereo not given)	?	13µM*	50µM*	/	11µM*	?
Cc1ccc(C)c(OCC(=O)Nc2ccccc2C(=O)N2CCOCC2)c1	17%	-14%	-4%	-22%	89µM*	31%[57 µM]
CC1CCCCC1NCC(=O)NCc1ccc(F)cc1 (stereo not given)	7%	50µM*	1.3µM*	-2%	10µM*	?
COc1ccc(CNCC(O)(c2ccccc2)c2ccc(Cl)cc2)cc1 (stereo not given)	7%	16%	52%	-3%	5%[59 µM]	60%
COc1ccc(C(=O)c2ccc(OC)cc2O)c(O)c1	19%	5%	0%	2%	5%	13%
COc1ccc(CCNc2oc(COc3ccc(Br)cc3)nc2C#N)cc1OC	-26%	?	?	-5%	40µM*	28%
Cc1ccc(C)c(OCCOCCN2CC(C)OC(C)C2)c1C (stereo not given)	-7%	25µM*	1µM*	-1%	13µM*	?
CCc1ccccc1N1C(=O)CC(N2CCc3ccccc32)C1=O (stereo not given)	5%	-23%	-2%	-7%	?	35%
CCC(CO)Oc1cc(NCc2cccc(O)c2)c2ncn(C(C)C)c2c1 (stereo not given)	2%	/	-26%	2%	/	10%
CC(C)C[C@@H](CN1CCC[C@@H]1CN1C(=S)NC[C@@H]1Cc1ccccc1)N1C[C@H](Cc2ccc(O)cc2)N(CC2CCCCC2)C1=S	/	/	/	1%	/	/
c1ccc(C2CNCCc3ccccc32)cc1 (stereo not given)	-11%	-10%	-7%	-15%	-2%	22%
CCn1c(=O)cc(OCC(=O)N2CCN(c3ccc(OC)cc3)CC2)c2ccccc21	3%	?	-35%	/	-50%[59 µM]	-18%
CC(=O)NS(=O)(=O)c1cccnc1Nc1ccc(Cl)cc1	-3%	-3%	-21%[11.4 µM]	11µM*	17%[59 µM]	11%
Cc1cccn2c(=O)c(/C=C(\C#N)C(=O)NC3CCS(=O)(=O)C3)c(Oc3ccc(F)cc3)nc12 (stereo not given)	20µM*	-4%	-24%	-23%	-23%	1%
COC(=O)C(C)(C)ONC(=O)Nc1ccccc1	0%	-2%	-10%	1%	-9%	31%
O=C(O)c1cnn2cc(-c3[nH]ncc3[N+](=O)[O-])cnc12	-20%	?	22µM*	-3%	?	4%
CSc1ccc(Cl)c(C(=O)Nc2ccc(N3CCOCC3)cc2)c1	-2%	?	-34%	-12%	50µM*	2%
Cc1ccc(NC(=O)/C=C/c2ccco2)cc1F	-7%	?	-35%	/	13µM*	?
O=C(CCn1c(=S)[nH]c2ccccc2c1=O)NCCCN1CCOCC1	-2%	0%	?	-2%	/	22%
Cc1ccc(C2(C)NC(=O)N(CC(=O)NNC(=O)c3cc(C)oc3C)C2=O)cc1 (stereo not given)	-18%	3%	-10%	-8%	-3%[0.501 µM]	11%
Clc1ccccc1-c1nc(/C=N/N2CCOCC2)c2ccccn12	?	/	?	24µM*	28µM*	?
COc1ccc(OC)c(CCNC(=O)c2c(C)nn(-c3ccc(F)cc3)c2-n2cccc2)c1	8%	?	-29%	/	?	25%
c1ccc(C(c2ccccc2)N2CC[C@@]3(CCCNC3)C2)cc1	?	/	/	/	-28%[12.7 µM]	/
SMILES	VDR inh	BAZ2B inh	JMJD2A Tudor inh	PLK1 PBD inh	G9a block	HP1b binding inh
CCC(C(=O)NC(C)c1ccccc1)C(=O)NC(C)c1ccccc1 (stereo not given)	3%	2%	-11%	3%	14%[2.33 µM]	16%
CCOC(=O)c1cnc(N2CCN(c3cccc(C)c3C)CC2)c2ccccc12	9%	26%	30%	/	14%[59 µM]	41%[57 µM]
COc1ccccc1OCCOCCOc1ccc(C)cc1[N+](=O)[O-]	0%	5%	-19%	-8%	3%[59 µM]	29%
CC1=NN(C(N)=S)C(=O)C1N=Nc1ccccc1Cl (stereo not given)	-12%	-27%	-13%	-30%	-9%[0.501 µM]	27%
CCOC(=O)NC(=S)Nc1ccc(OC)cc1	-2%	0%	-6%	0%	-6%	58%
CC1=NN(CCC#N)C(=O)/C1=C/c1ccc(N(C)C)cc1	-4%	/	-23%	-1%	?	?
Cc1ccc2c(c1)nnn2C1CCN(S(=O)(=O)c2ccc(C(=O)O)cc2)CC1	-7%	-6%	-3%	-6%	/	20%
CCOC(=O)N1CCN(C(=O)CCn2c(=S)[nH]c3ccsc3c2=O)CC1	-15%	?	?	-7%	45µM*	26%
Cc1ccc(S(=O)(=O)N2CCN(CC3CC4C=CC3C4)CC2)cc1 (stereo not given)	-2%	18µM*	0.79µM*	-8%	7.9µM*	28µM*
CC(C)(C)C(=O)NC(=S)Nc1ccc(Cc2ccncc2)cc1	-4%	-35%	?	-21%	35µM*	-15%
COc1cc(C(=O)N(Cc2ccccc2)c2cccc(C)c2)ccc1OCC(=O)N1CCOCC1	/	/	/	-7%	/	/
CCNC(=S)Nc1ccc2c(c1)oc1ccccc12	8%	/	-22%	0%	/	38%
O=C(NCCCN1CCOCC1)c1ccc(Sc2cccc(Cl)c2)c([N+](=O)[O-])c1	0%	?	?	-1%	?	-23%
CCOc1ccc(C2NC(=O)C(C#N)=C(S)N2c2cccc(C)c2)cc1OC (stereo not given)	79µM*	-5%	-16%	-17%	?	39%
Cc1cccc(OC(C)C(=O)Nc2nc(-c3ccncc3)cs2)c1 (stereo not given)	11%	5%	-5%	?	35µM*	22%
NS(=O)(=O)c1ccc(NCC2COc3ccccc3O2)c([N+](=O)[O-])c1 (stereo not given)	10%	-35%	-32%	-2%	50µM*	-21%

Bioassay records deposited in PubChem by National Center for Advancing Translational Sciences (NCATS).
